Reference: PubChem BioAssay AID504333 (National Center for Advancing Translational Sciences (NCATS), 2011)
The whole screen tested about 360,000 compounds, of which about 16,000 (4.4%) were called active. Another 9% or so got no clear call; they are omitted. The call rests on the fitted dose curve; in most records, active means well fitted inhibition curve with a large enough effect; inconclusive means small, poorly fitted or top-dose-only effect; inactive means no such curve, though single readings can be large or run the other way. What follows is part of a selection rich in actives, with near analogues and random picks from the rest.

What follows are compounds tested against Bromodomain adjacent to zinc finger domain protein 2B (Homo sapiens) (UniProt Q9UIF8) (assay: qHTS Assay for Inhibitors of BAZ2B). Details: AlphaScreen BAZ2B-H3K14Ac peptide displacement; series mostly up to 114 µM; activity change, negative = inhibition: at the top concentration.
Sequence of Bromodomain adjacent to zinc finger domain protein 2B (Homo sapiens) (Q9UIF8 whole entry, looked up, the tested form may be a part): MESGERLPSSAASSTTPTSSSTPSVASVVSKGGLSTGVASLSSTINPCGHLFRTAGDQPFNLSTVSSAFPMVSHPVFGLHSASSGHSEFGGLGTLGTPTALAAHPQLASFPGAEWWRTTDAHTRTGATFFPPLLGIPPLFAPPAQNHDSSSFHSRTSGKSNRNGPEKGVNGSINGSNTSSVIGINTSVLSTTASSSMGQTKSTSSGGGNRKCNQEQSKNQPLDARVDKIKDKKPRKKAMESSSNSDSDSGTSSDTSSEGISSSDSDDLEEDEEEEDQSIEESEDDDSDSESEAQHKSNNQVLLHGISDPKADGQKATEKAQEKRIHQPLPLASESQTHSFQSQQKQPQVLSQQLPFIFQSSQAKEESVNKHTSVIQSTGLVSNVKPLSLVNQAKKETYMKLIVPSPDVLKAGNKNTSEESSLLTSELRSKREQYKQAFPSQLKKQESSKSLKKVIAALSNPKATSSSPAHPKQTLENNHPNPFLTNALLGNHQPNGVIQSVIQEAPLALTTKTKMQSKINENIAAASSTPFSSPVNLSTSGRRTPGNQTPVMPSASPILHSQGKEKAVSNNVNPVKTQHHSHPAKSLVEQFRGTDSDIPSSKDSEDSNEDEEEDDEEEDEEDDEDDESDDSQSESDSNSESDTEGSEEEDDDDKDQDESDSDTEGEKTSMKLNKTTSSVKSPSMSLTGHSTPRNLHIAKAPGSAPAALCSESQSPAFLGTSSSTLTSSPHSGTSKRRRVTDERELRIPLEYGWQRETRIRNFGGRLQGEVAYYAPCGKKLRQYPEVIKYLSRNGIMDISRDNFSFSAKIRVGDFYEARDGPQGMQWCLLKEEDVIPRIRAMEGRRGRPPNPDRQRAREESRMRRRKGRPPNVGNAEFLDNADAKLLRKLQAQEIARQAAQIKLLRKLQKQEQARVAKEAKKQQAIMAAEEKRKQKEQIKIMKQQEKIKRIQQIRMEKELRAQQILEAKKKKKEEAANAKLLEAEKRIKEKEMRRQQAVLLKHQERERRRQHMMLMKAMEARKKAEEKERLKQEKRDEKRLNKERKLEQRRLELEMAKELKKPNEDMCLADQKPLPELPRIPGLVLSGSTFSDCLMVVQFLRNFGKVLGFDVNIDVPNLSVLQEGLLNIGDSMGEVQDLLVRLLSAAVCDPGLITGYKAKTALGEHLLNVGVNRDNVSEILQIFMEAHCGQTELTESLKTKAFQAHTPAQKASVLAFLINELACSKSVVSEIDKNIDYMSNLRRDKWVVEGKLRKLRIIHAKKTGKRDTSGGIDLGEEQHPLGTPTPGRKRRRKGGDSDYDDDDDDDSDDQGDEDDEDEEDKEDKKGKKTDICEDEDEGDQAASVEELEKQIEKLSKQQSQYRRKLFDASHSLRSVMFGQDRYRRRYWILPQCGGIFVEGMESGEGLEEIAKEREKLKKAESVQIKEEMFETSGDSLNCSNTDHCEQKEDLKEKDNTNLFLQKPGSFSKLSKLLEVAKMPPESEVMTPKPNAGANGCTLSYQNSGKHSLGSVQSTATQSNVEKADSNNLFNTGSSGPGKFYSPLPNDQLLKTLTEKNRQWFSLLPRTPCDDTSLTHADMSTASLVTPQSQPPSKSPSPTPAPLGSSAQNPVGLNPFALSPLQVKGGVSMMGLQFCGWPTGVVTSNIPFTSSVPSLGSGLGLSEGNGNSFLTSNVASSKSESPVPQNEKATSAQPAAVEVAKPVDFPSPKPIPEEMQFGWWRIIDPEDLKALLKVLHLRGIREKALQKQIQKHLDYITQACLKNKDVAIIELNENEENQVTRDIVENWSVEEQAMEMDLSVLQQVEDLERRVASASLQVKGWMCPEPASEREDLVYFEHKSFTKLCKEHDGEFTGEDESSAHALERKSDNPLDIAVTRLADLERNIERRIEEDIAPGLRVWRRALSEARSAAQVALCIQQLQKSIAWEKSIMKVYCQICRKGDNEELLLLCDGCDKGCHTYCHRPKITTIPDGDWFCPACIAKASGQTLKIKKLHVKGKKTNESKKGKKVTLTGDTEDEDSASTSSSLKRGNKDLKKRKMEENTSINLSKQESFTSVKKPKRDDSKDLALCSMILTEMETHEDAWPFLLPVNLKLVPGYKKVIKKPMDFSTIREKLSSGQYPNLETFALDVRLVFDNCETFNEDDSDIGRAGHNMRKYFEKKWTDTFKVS
How it was run: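 Compounds, titrated to a top concentration of 110 uM, were incubated 30 min at room temperature with preformed BAZ2B/acetyl-K14 H3 peptide complex (50 nM each). Proximity signal was measured by AlphaScreen after 20 min with beads.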
Further: nearly all actives have a fitted effect of over 60% in size.
On the % scale 0 is the no-effect control and ±100 the full control effect; potency means the concentration at half of the fitted maximal effect.

SMILES	activity change, negative = inhibition	Potency
Cc1cn(C)c(CC(=O)NCc2ccccc2)c1C(=O)O	-14.6% (inactive)	
Cc1ccc(C2=N/C(=C\c3ccc(OS(=O)(=O)c4ccc(C)cc4)cc3)C(=O)O2)cc1	-4% (inactive)	
CN(C)c1ccc(/C=C2\NC(=S)N(Cc3ccccc3)C2=O)cc1		28.2 µM (active)
O=C1CC(c2ccccc2)=NN1c1ccc([N+](=O)[O-])cc1		25.1 µM (active)
Cc1ccc(-n2nc(C)c3c(C)cc(=O)n(CC(=O)Nc4ccc(C(C)C)cc4)c32)cc1	5.9% (inactive)	
CCOC(=O)c1ccc(NC(=O)CC2C(=O)N(c3cccc(OC)c3)C(=O)N2C2CCCCC2)cc1 (configuration not stated)	-9.85% (inactive)	
Cc1ccc(CNC(=O)Cn2c(=O)ccc3cc(S(=O)(=O)N4CCCC4)ccc32)cc1	1.64% (inactive)	
O=C(N/N=C/c1cccnc1)c1cc2ccccc2cc1O	-13.6% (inactive)	
CCCC(=O)Nc1ccc(NC(=O)c2sc3ccccc3c2Cl)cc1	-3.87% (inactive)	
COC(=O)C(NC(C)=O)(Nc1nc2c(s1)CCCC2)C(F)(F)F (configuration not stated)		56.2 µM (active)
COc1ccc(CCNC(=O)Cc2ccc(C)cc2)cc1OC		79.4 µM (active)
Cc1cccn2c(=O)c(C=O)c(Nc3ccc(S(N)(=O)=O)cc3)nc12	6.46% (inactive)	
CC(C)CC(=O)N1CCN(Cc2cccc(Cl)c2)CC1	-27.4% (inactive)	
Cc1nc2ccccc2nc1N/N=C/c1ccc(O)cc1O		25.1 µM (active)
Cc1cc(C)c2oc(C(=O)Nc3ccc(S(=O)(=O)N4CCCCCC4)cc3)cc(=O)c2c1	-12% (inactive)	
CCOc1ccccc1C(=O)Nc1ccc(S(=O)(=O)N2CCCCC2c2cccnc2)cc1 (configuration not stated)	0.817% (inactive)	
CCOC(=O)c1ccc(NC(=O)c2nc[nH]c2C(=O)NCc2ccccc2)cc1	3.08% (inactive)	
Cc1ccc(Cl)cc1N(C)C(=O)Cn1nc(Cc2cccnc2)c2ccccc2c1=O	-25.1% (inactive)	
C=CCNC(=O)c1csc(-c2ccccc2)n1	-24.1% (inactive)	
CCCCN(C)CCNC(=O)CSCc1ccc(C)cc1		50.1 µM (active)
COc1ccccc1CNS(=O)(=O)c1cc(Br)cc2c1N(C(C)=O)C(C)C2 (configuration not stated)	-0.972% (inactive)	
CN(C)S(=O)(=O)N1CCN(c2ccc([N+](=O)[O-])cc2)CC1	-21.5% (inactive)	
CCOc1ccc(CCNC(=O)c2c(C)oc3ncn(C)c(=O)c23)cc1	16.3% [at 57.1 µM] (inactive)	
Cc1cccc(S(=O)(=O)c2cn(Cc3ccccc3)c3cc(N4CCOCC4)c(F)cc3c2=O)c1	0.496% (inactive)	
Cc1ccc(C)c(N2CCN(C(=O)CN3C(=O)COc4ccc(S(=O)(=O)N5CCCCCC5)cc43)CC2)c1	-8.46% (inactive)	
O=C(CN1CCCCCC1)Nc1ccc(Br)cc1[N+](=O)[O-]		15.8 µM (active)

SMILES	activity change, negative = inhibition	Potency
c1ccc(-c2ccccc2OCCN2CCCCC2)cc1		50.1 µM (active)
Cc1ccc2c(=O)c(C(=O)c3cccc(Cl)c3)cn(CC(=O)NCc3ccccc3)c2n1	0.489% (inactive)	
COc1ccc(C(c2nnnn2Cc2cccs2)N2CCN(c3ccccc3)CC2)cc1OC (configuration not stated)	-35.7% (inactive)	
CC1=C(C(=O)OCc2ccc(C)cc2)C(c2c(Cl)cccc2Cl)CC(=O)N1 (configuration not stated)	-0.666% (inactive)	
Cc1cc(OCCCC(=O)NCCN2C(=O)S/C(=C\c3cccnc3)C2=O)ccc1Cl	6.35% (inactive)	
CSc1nc(=O)c2c(n1C)NC(=O)CC2c1ccccc1OC(C)C (configuration not stated)	0.682% (inactive)	
Cc1cc(-c2ccc(C)c(S(=O)(=O)Nc3ccc(S(N)(=O)=O)cc3)c2)on1	-16.6% (inactive)	
Cc1ccc(NC(=O)CN2C(=O)C(c3ccc(F)cc3)=NC23CCCCCC3)c(C)c1	37.2% (inactive)	
Cc1cc(NC(=O)CSc2nc3cc(Cl)ccc3c(=O)n2Cc2ccco2)no1	-20.2% (inactive)	
C/C(=N\NC(=O)c1ccoc1C)c1ccccc1O		50.1 µM (active)
Cc1ccnc(SCC(N)=O)n1	-21.5% (inactive)	
CCOc1cccc(-c2nn3c(-c4ccccn4)nnc3s2)c1		50.1 µM (active)
Cc1cc(=O)c2cc(C(=O)Nc3cccc(C)c3C)ccc2[nH]1	-0.358% (inactive)	
COC(=O)c1ccc(Cn2c(SCC(=O)N(C)c3ccccc3)nc3ccccc32)cc1	-17.4% (inactive)	
COc1cc(/C=C2\C(=N)N3N=C(CC(=O)N4CCOCC4)SC3=NC2=O)cc(OC)c1OC	-26.7% (inactive)	
Cc1ccc(CN2COc3cc(C)c4c(oc(=O)c5ccccc54)c3C2)cc1	-9.36% (inactive)	
COc1ccc(S(=O)(=O)n2nc(C)c(S(=O)(=O)N3CCCCCC3)c2C)cc1	-5.25% (inactive)	
COc1ccc(CCNC(=O)c2cc3cccc4c3n2CC(C)S4)c(OC)c1OC (configuration not stated)	-15.7% (inactive)	
CCC1=C/C(=C\c2ccc3c(c2)OCO3)C(=O)S1		44.7 µM (active)
Cc1ccc(S(=O)(=O)NCC(=O)N2CCN(c3ccccn3)CC2)cc1	4.28% (inactive)	
Cc1cccc(CSc2nc3ccncc3n2Cc2ccc(C(=O)O)cc2)c1	-4.88% (inactive)	
Cc1ccc(Nc2nc(C)cc(C)c2C(N)=O)cc1	1.28% (inactive)	
CCc1ccc(NC(=O)CSc2nc3c([nH]c4ccccc43)c(=O)n2-c2cccc(OC)c2)cc1	-13.9% (inactive)	
CC[C@@H](C)[C@@H](C(=O)N1CCN(C(=O)OC(C)(C)C)CC1)n1cc(CCC(=O)O)nn1	0.303% (inactive)	
COc1ccc(NC(=O)c2ccc3nc(CCc4ccccc4)oc3c2)c(OC)c1	10.2% (inactive)	
CC(=O)Nc1ccc2nc(SCCOc3cc(C)cc(C)c3)sc2c1	-8.3% (inactive)	

SMILES	activity change, negative = inhibition	Potency
Nc1ccc2nc3c(=O)[nH]c(=S)[nH]c3nc2c1		31.6 µM (active)
O=C(O)c1cccc(N=NN2CCCCCC2)c1	-8.07% (inactive)	
CCN(C(=O)Cn1cc(S(=O)(=O)N2CCN(c3ccccc3F)CC2)c2ccccc2c1=O)c1ccc(C)c(C)c1	-12.9% (inactive)	
Cc1cccc(C2C3=C(CCCC3=O)N=C3c4ccccc4C(=O)C32)c1 (configuration not stated)	-38.9% (inactive)	
COc1ccc(-c2nc(C)c(CCNC(=O)c3ccc(C(F)(F)F)cc3)s2)cc1OC	3.9% (inactive)	
Cc1ccc(Nc2cc(C)nc3c(C)ccc([N+](=O)[O-])c23)cc1		10 µM (active)
COc1ccc(-c2noc(-c3ccc(N4CCN(c5ccccc5)CC4)c([N+](=O)[O-])c3)n2)cc1OC	-13.6% (inactive)	
COc1ccc(CC(=O)Nc2nc(-c3ccc(F)c(F)c3)cs2)cc1OC	-16.6% (inactive)	
COc1cccc(-c2n[nH]c3c2C(c2cccc(O)c2)N(C)C3=O)c1 (configuration not stated)	-16% (inactive)	
O=C(O)c1cscn1		20 µM (active)
Cc1ccc(O)c(NC(=O)CCS(=O)(=O)c2nc(-c3ccc4c(c3)OCO4)cc(C(F)(F)F)n2)c1	-27% (inactive)	
Cc1ccc(C)c(N2CCN(C(=O)C3CCC(CNS(=O)(=O)c4cccs4)CC3)CC2)c1 (configuration not stated)	-36.8% (inactive)	
CCN1CCN(Cc2c(O)ccc3oc(C)c(C(=O)Nc4ccc(C)cc4C)c23)CC1	-13.3% (inactive)	
CSc1ncccc1C(=O)N1CCCC(CCC(=O)NCc2ccccc2F)C1 (configuration not stated)	-0.331% (inactive)	
COc1ccc(-n2c(=O)[nH]c3cc(C(=O)NCCc4ccc(OC)c(OC)c4)ccc3c2=O)c(OC)c1	4.46% (inactive)	
Fc1ccc(Br)cc1/C=N/n1cnnc1	-0.0547% (inactive)	
c1ccc(C(c2ccccc2)N2CCN(Cc3nnnn3C3CCCCC3)CC2)cc1	4.36% (inactive)	
O=C(CC(c1cccs1)N1Cc2ccccc2C1=O)Nc1ccc(F)c(F)c1 (configuration not stated)	5.65% (inactive)	
COc1cc(/C=N/O)cc(Br)c1OCc1cccc(Cl)c1	0.334% (inactive)	
O=C(CC(=O)N/N=C\c1ccc(F)cc1)NCCc1ccccc1	5.67% (inactive)	
c1ccc(-c2ccc(OCCN3CCOCC3)cc2)cc1	-25.3% (inactive)	
O=S(=O)(c1ccc2nc(NCc3ccccc3Cl)ccc2c1)N1CCCCC1	-19.2% (inactive)	
CCCN(CCC)CCCNC(=O)Cn1ncc2c3ccccc3n(Cc3ccccc3)c2c1=O	-11.5% (inactive)	
CCOc1cc(C(=O)NCCc2csc3nc(-c4ccc(C)cc4)nn23)cc(OCC)c1OCC	1.07% (inactive)	
Cc1ccc(S(=O)(=O)NCc2nc3nc(C)cc(C)n3n2)cc1	-1.01% (inactive)	
Cc1ccc(NC(=O)CSc2nnc3[nH]c(=O)cc(C)n23)cc1Cl	1.62% (inactive)	

SMILES	activity change, negative = inhibition	Potency
O=S(=O)(c1ccccc1)c1nc(-c2ccccc2)oc1NCCCN1CCOCC1	1.55% (inactive)	
COc1cc(-c2nn3c(-c4cccc(C)c4)nnc3s2)cc(OC)c1OC	-1.78% (inactive)	
COCCCNCC(=O)Nc1sc(C)c(C)c1C(=O)OC		50.1 µM (active)
Cc1ccc(NC(=O)c2cc3cc(C)ccc3n2C)cc1	-7.6% (inactive)	
Cc1ccc(NC(=O)CCN2C(=O)c3ccccc3C2=O)cc1C	-0.264% (inactive)	
CC1CC(C)CN(CCOc2cccc3ccccc23)C1 (configuration not stated)	-2.56% (inactive)	
CCOc1ccc(Nc2nc(Cl)nc(N3CCN(c4ccc(OC)cc4)CC3)n2)cc1		8.91 µM (active)
CCc1nn(CC(=O)N2CCN(c3ccc(Cl)cc3)CC2)c(=O)c2cc3occc3n12	-29.9% (inactive)	
O=C(O)C1=C[C@H](c2cccs2)C[C@H](OCCCCO)O1		79.4 µM (active)
COc1ccc(OC)c(-c2csc(NC(=O)COC(=O)C3CC3)n2)c1	-31.5% (inactive)	
COc1ccc(S(=O)(=O)/N=C2\C=C(NS(=O)(=O)c3ccccc3)C(=O)c3ccccc32)cc1		10 µM (active)
CCc1cc2c(cc3c(=O)n(CC(=O)NCc4cccc(Cl)c4)nc(CC)n32)s1	-7.23% (inactive)	
CCOc1cccc(NC(=O)CSc2ncc(-c3ccc(Cl)cc3)[nH]2)c1	-26.2% (inactive)	
Cc1ccc(-c2c[n+](CC(=O)Nc3ccccc3)c3n2CCC3)cc1	-4.1% (inactive)	
Oc1cc2c(cc1O)CN(C(=S)NCCc1ccc(Cl)cc1)CCC2		44.7 µM (active)
COc1ccc(-c2nn(-c3ccccc3)cc2/C=C2/SC(=S)N(CCCC(=O)O)C2=O)c(C)c1		50.1 µM (active)
COc1ccc(N2CCC(CNC(=S)Nc3c(C)cccc3C)C2)cc1 (configuration not stated)		39.8 µM (active)
CCc1cccc(NC(=O)Cn2nc(CC)n3c(cc4cc(C)ccc43)c2=O)c1	6.38% (inactive)	
Fc1ccc(Nc2nc(SCc3ccccc3Cl)nc3ccccc23)cc1	-4.01% (inactive)	
Cc1cccn2c(=O)c(C(=O)NC(C)c3ccccc3)cnc12 (configuration not stated)	-1.1% (inactive)	
Cc1ccc(Cl)cc1NC(=O)CCC(=O)N1CC(C)Sc2ccccc21 (configuration not stated)	-4.18% (inactive)	
O=C(CN1CCN(S(=O)(=O)c2cc(Cl)ccc2Cl)CC1)c1ccc(O)c(O)c1		44.7 µM (active)
Cc1cccc(Cn2c(SCc3ccc(C(=O)N4CCC(C)CC4)cc3)nc3ccncc32)c1	-16.1% (inactive)	
Cc1ccc(N2CC(C(=O)Nc3ccc(N(C)C)cc3)CC2=O)cc1Cl (configuration not stated)		inactive
